Hits are enriched below; roughly 4.1% of the tested compounds scored in any of these assays.
TWEAK Fn14 block – inhibitors of TWEAK-Fn14 signaling, primary screen, luciferase reporter cells, uHTS. TWEAK-stimulated Fn14 reporter cells, luciferase luminescence, 8 h. inhibition, % at 10 µM. 360,000 compounds, 2% hits; in the data active means inhibition above about 50%
EBV LMP1 NFkB – EBV LMP1-driven NF-kappaB luciferase reporter inhibitors, primary screen, cell-based, luminescence, single point | LMP1-induced NF-kappaB luciferase reporter cells | inhibition, % at 12.5 µM | 350,000 compounds, 0.69% hits | AID 504558, 2011; in the data active means inhibition above about 41%;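 further: 0% = neutral control wells and 100% = reference inhibitor control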
TROY NFkB inh – inhibitors of TROY-driven NF-kB signaling, primary screen, Q293 LMP1-TROYcd cells, NF-kB luciferase, uHTS; Q293 LMP1-TROYcd NF-kB luciferase reporter, 4 h; inhibition, % at 10 µM; 360,000 compounds, 0.98% hits;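 active means compounds whose plate-normalised and pattern-corrected inhibition of the luciferase reporter signal at the single screening dose is 50% or more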
Peg3 promoter – Peg3 promoter-driven luciferase inhibitors, primary screen, cell-based, HeLa, luciferase luminescence. inhibition, % at 20 µM. AID 588405, 2011. HeLa PEG-Prom luciferase reporter, overnight. 360,000 compounds, 1.7% hits;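 active means inhibition of at least 50% at 20 µM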
Shn3 inh set2 – reduction of Shn3 3'UTR firefly luciferase signal, primary screen, Schnurri-3 inhibitor project, cell-based, Clone20 osteoblasts, set 2; Clone20 osteoblast Shn3 3'UTR firefly luciferase, 24 h; inhibition, % at 12.5 µM; 360,000 compounds, 0.52% hits;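 active means mean inhibition of at least 75% with every replicate also reaching 75%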;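 further: 0% = median of neutral control wells and 100% = pilot-screen positive control compound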
TRPM1 prom inh – inhibitors of MITF-dependent TRPM1 promoter reporter, primary screen, cell-based, SK-MEL-5, single point, luciferase. 330,000 compounds, 0.83% hits. inhibition, % at 12.5 µM. SK-MEL-5 TRPM1 promoter luciferase, 24 h. AID 488899, 2010;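 active means mean inhibition across replicates of 60% or more, whatever share of single replicates reaches that level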
* = called active by the depositor; ? = inconclusive; / = not tested or not shown.

SMILES	TWEAK Fn14 block	EBV LMP1 NFkB	TROY NFkB inh	Peg3 promoter	Shn3 inh set2	TRPM1 prom inh
COc1ccc(C(C)=O)cc1CN(c1ccccc1OC)S(=O)(=O)c1cccs1	-2	-7	-19	24	2	-9
O=C1C(Nc2ccccc2)=C/C(=N/S(=O)(=O)c2cccs2)c2ccccc21	97*	87*	48	105*	97*	95*
NNc1cc(C(=O)O)ccc1Cl	-8	0	9	11	-4	-8
CCc1cc2c(=O)oc(-c3ccc(F)cc3)nc2s1	54*	-2	9	-36	6	1
CC1(C)C=Cc2c(c3c(c4c(=O)c(-c5ccc(O)cc5)coc24)OC(C)(C)CC3)O1	17	-13	-1	63*	-17	7
CC(C)(C)c1ccc(C(=O)N2CCN(Cc3ccccc3)CC2)cc1	10	7	19	6	-5	/
O=C(Nc1nc2ccccc2s1)c1ccccc1	50*	-27	1	-168	-28	15
COc1cc(CNc2ccc3[nH]c(=O)[nH]c3c2)ccc1OCc1ccccc1Cl	53*	-5	-17	-30	2	-63
Cc1ccc(CN2C(=O)CCC2C(=O)NCCCN2CCOCC2)cc1 (centres undefined)	-12	4	8	13	-15	0
C=CCN=c1scc(C)n1/N=C/c1ccc(O)c(O)c1	-6	-8	32	-116	92*	-52
COc1cc(CN2CCC(C(=O)NC(c3ccc(-c4ccccc4)cc3)c3cnccn3)CC2)cc(OC)c1 (centres undefined)	-1	/	2	20	-3	/
CCS(=O)(=O)N1CCC(NC(=O)C(Cc2cccc(OC)c2OC)NC(C)=O)CC1 (centres undefined)	85*	3	2	-3	0	-3
CC1=C(O)c2ccccc2C(=O)C1=O	-4	/	0	20	0	/
CCOc1ccc(OCc2cccc(C(=O)N3CCOCC3)c2)cc1	12	84*	-83	21	70	56
CC1CCCCC1NC(=O)COC(=O)c1c2c(nc3ccccc13)/C(=C\c1ccco1)CC2 (centres undefined)	34	-4	2	17	-25	-11
CC1CCN(S(=O)(=O)c2ccc3c(c2)N(CC(=O)NCCCN2CCCCC2)C(=O)CS3)CC1	4	-2	-1	-15	-15	-8
COc1ccc2nc(N=Nc3ccc(O)c4ccccc34)sc2c1	38	1	18	48	?	75*
Cc1ccc(C)c(S(=O)(=O)N2CCN(C(=O)Cn3c(=O)cnc4ccccc43)CC2)c1	-2	4	-12	19	3	9
O=C(CSc1nc2ncc(Cl)cc2[nH]1)N1CCOCC1	-5	-4	8	-2	86*	-4
Cc1ccc(-c2nnc(SCC(=O)N/N=C/c3ccccc3C(=O)O)n2-c2ccc(C)cc2)cc1	92*	-2	0	3	10	-1
O=c1c2ccccc2sn1-c1ccccc1	-10	-4	-61	65*	16	-5
CN1/C(=C\C(=S)NC(=O)c2ccc([N+](=O)[O-])cc2)C(C)(C)c2ccccc21	58*	-6	-27	-17	16	7
CC(C)CN(C(=O)CSc1nc(-c2ccccc2)cn1N)c1c(N)n(Cc2ccccc2)c(=O)[nH]c1=O	43	-18	54*	-142	-67	-8
NC(=O)c1cc([N+](=O)[O-])ccc1NCC1CCCCC1	-10	5	-50	-121	-29	-51
COc1ccc(CC(=O)Nc2cccc(-c3nnc(-c4ccccc4)o3)c2)cc1OC	102*	25	69*	100*	64	42
SMILES	TWEAK Fn14 block	EBV LMP1 NFkB	TROY NFkB inh	Peg3 promoter	Shn3 inh set2	TRPM1 prom inh
c1ccc2c(OCCCN3CCCCCC3)cccc2c1	36	10	-22	3	6	-4
CN=c1sc(C(=O)Nc2ccccc2)c(C)n1C	-13	4	-3	-10	-5	16
COc1ccc(N(CC(=O)Nc2ccc3c(c2)OCCO3)S(=O)(=O)c2cccnc2)cc1	57*	14	17	7	6	4
N#C/C(=C\c1cccs1)C(=O)Nc1nccs1	53*	-23	2	-313	-99	-94
O=C1CC(=O)C(n2cncn2)C(c2ccc(Cl)cc2Cl)C1 (centres undefined)	64*	-1	-1	-5	-4	2
O=C(OCn1ncc(Br)c(Br)c1=O)c1ccc(F)cc1	102*	?	83*	109*	98*	85*
CCOC(=O)c1ccc(Nc2ncnc3ccc(C)cc23)cc1	20	-4	12	-6	27	5
COC(=O)c1ccc(OCC(=O)NCCC2=CCCCC2)c(OC)c1	-15	4	-12	2	-5	-3
O=C(c1cn(Cc2ccccc2)nc1-c1cccnc1)N1CCN(Cc2c(F)cccc2Cl)CC1	0	-3	21	18	0	5
O=S(=O)(c1ccc(OC(F)(F)F)cc1)N1CCC(O)(c2cccc(C(F)(F)F)c2)CC1	16	-3	58*	19	8	10
O=C(c1ccccc1)N1CCSC1=S	5	27	22	-4	-1	-2
O=C(c1ccco1)N1CCN(c2ncnc3c(-c4ccc(Cl)cc4)nsc23)CC1	61*	10	63*	-32	0	15
COc1cccc(CNC(=O)C2(C)CCCCN2C)c1 (centres undefined)	-3	/	5	-2	27	/
COc1cc(OC)c(OC)cc1CNC(=O)c1cc(S(=O)(=O)N(C)c2ccccc2OC)ccc1C	6	-5	-4	16	29	21
CCCn1c(N)c(C(=O)COC(=O)CNC(=O)c2ccccc2OCC)c(=O)[nH]c1=O	-21	2	-1	1	-13	4
CC(C)Oc1cccc(C(=O)N/N=C/c2coc3ccccc3c2=O)c1	2	-1	-17	9	-4	1
Fc1ccc(Oc2nc(-c3ccccc3)nnc2C(F)(F)F)cc1	4	-17	-1	26	5	7
Cc1ccc(-c2c[n+]3c(n2-c2ccccc2)CCC3)cc1	-4	19	12	35	91*	48
COc1ccc(NCC(O)COc2ccc(C(C)(C)C)cc2)cc1 (centres undefined)	3	43*	-21	-3	25	8
COc1ccc(OC)c(C(c2c(O)nc(SC)[nH]c2=O)c2c(O)nc(SC)[nH]c2=O)c1	-1	6	2	3	1	2
